Screening results: PubChem, National Center for Advancing Translational Sciences (NCATS)
AmpC detergent: blocks E. coli AmpC beta-lactamase in detergent assay. AmpC hydrolysis of nitrocefin, absorbance 480 nm, 0.01% Triton. Potency, µM (series often up to 114 µM), without a hit: at the top dose activity change, negative = inhibition, most hits filed as inhibitors. P00811. actives 0.041% (n = 370,000). AID 485294;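 further: 0% = no-compound wells and -100% = no-enzyme wells; nearly all actives have a fitted effect of over 25% in size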
Target sequence (P00811 whole entry, looked up): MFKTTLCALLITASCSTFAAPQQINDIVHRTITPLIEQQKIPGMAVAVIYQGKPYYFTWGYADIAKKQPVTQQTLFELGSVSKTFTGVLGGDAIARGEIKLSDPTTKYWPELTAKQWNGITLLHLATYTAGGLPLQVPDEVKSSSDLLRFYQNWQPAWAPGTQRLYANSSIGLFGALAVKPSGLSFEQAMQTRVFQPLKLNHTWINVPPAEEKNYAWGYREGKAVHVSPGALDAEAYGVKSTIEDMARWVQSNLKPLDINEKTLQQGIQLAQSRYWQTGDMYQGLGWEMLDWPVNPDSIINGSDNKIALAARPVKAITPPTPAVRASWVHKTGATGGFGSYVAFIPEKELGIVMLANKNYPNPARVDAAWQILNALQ
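AmpC (5.3 nM in the dispensed reagent) in 20 mM phosphate pH 7.0 with 0.01% (detergent screen) or 0.0001% Triton X-100 was preincubated with compounds for 15 min at room temperature. Nitrocefin was then added from an 800 uM solution, and hydrolysis was followed at 480 nm.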
AmpC no deterg: blocks E. coli AmpC beta-lactamase in detergent-free assay. P00811. AmpC nitrocefin hydrolysis, absorbance 480 nm, 0.0001% Triton. Potency, µM (titrated, usually from 57.1 µM), inactives show at the top dose activity change, negative = inhibition, usual class: inhibitors. actives 0.52% (n = 330,000). AID 485341;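 further: plate controls were no compound for no effect and no enzyme for full effect; nearly all actives have a fitted effect of over 20% in size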
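AmpC (5.3 nM in the dispensed reagent) in 20 mM phosphate pH 7.0 with 0.01% (detergent screen) or 0.0001% Triton X-100 was preincubated with compounds for 15 min at room temperature. Nitrocefin was then added from an 800 uM solution, and hydrolysis was followed at 480 nm.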
Tb PYK inh: blocks Trypanosoma brucei pyruvate kinase | Q57TT1 | TbPYK enzyme, Kinase-Glo Plus ATP luminescence, 45 min | Potency, µM (doses to about 76.8 µM), inactives show top-dose activity, negative = inhibition, most hits filed as inhibitors | actives 0.12% (n = 410,000) | AID 624173; further: on the % scale 0 is the no-effect control and ±100 the full control effect; nearly all actives have a fitted effect of over 50% in size
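Assay buffer: 50 mM TEA pH 7.2, 100 mM KCl, 10 mM MgCl2, 0.05% BSA, 0.01% Tween-20. Pyruvate kinase from T. brucei plus substrate met compound, then ADP (130 uM final). Luminescence was read post 45 min RT.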
Sm TGR block: inhibitors of Schistosoma mansoni thioredoxin glutathione reductase | purified TGR, DTNB reduction, TNB absorbance 405 nm | actives 3% (n = 360,000) | Potency, µM (top dose mostly 114 µM), for inactives: top-dose activity change, negative = inhibition, hits mostly inhibitors | AID 485364; further: on the % scale 0 is the no-effect control and ±100 the full control effect; nearly all actives have a fitted effect of over 60% in size
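Kinetic colorimetric format: TGR-catalysed, NADPH-driven DTNB reduction monitored via TNB absorbance. Enzyme dispensed at 20 nM; compound exposure 15 min at room temperature before reaction start.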
RE007 growth inh: less growth of the S. pombe RE007 Vpr strain | S. pombe RE007 Vpr strain, BacTiter-Glo ATP luminescence, 24 h | Potency, µM (titrated, usually from 92.2 µM), for inactives: at the highest dose activity change, negative = less growth, hits mostly inhibitors | actives 0.21% (n = 360,000); active means well fitted falling curve with a large enough effect; inconclusive means small, poorly fitted or top-dose-only effect; inactive means no such curve, though single readings can be large or run the other way; further: on the % scale 0 is the no-effect control and ±100 the full control effect; nearly all actives have a fitted effect of over 50% in size
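Fission yeast strain RE007, carrying one chromosomally integrated HIV-1 vpr copy, was seeded at OD 0.01 in PMG+AL medium with 23 nL pinned compound. After 24 h at 30 °C and 99% humidity, viability was read by BacTiter-Glo luminescence.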
SARS PLP yeast: inhibitors of SARS-CoV papain-like protease in yeast; S. cerevisiae expressing SARS-CoV PLpro, growth rescue; Potency, µM (titrated, usually from 32.9 µM), inactives show at the top dose activity, positive = growth rescue, usual class: activators; actives 0.19% (n = 330,000); AID 485353; calls by dose curve; further: 0% is about no effect; nearly all actives have a fitted effect of over 55% in size
* = called active by the depositor. An excerpt weighted towards active compounds, which were near 3.3% of everything screened. Unless noted, the call rests on the fitted dose curve; in most records, active means well fitted curve in the direction sought with a large enough effect; inconclusive means small, poorly fitted or top-dose-only effect, or another doubt; inactive means no such curve, though single readings can be large; an effect the other way counts as inactive or inconclusive. Potency means the concentration at half of the fitted maximal effect.

COC(=O)c1cccc(Cn2c(Cl)c(/C=N/NC(=O)c3ccco3)sc2=O)c1 was read as AmpC detergent -2%, AmpC no deterg -45%, Tb PYK inh 3%, Sm TGR block 35µM*, RE007 growth inh -12% and SARS PLP yeast -1%.
Screening COC(=O)c1ccc(Cl)cc1NC(=O)N(Cc1ccc(C)o1)C1CCN(C(C)=O)CC1 returned AmpC detergent 14%, Tb PYK inh -7% and Sm TGR block -1%.
Cc1ccc(C)c(Cn2c(=O)n(CCCCCC(=O)NCc3ccc4c(c3)OCO4)c(=O)c3sccc32)c1 was read as AmpC detergent 23%, Tb PYK inh -1% and Sm TGR block -2%.
For CCCNC(=O)C(Cc1ccccc1)NS(=O)(=O)c1ccc2c(c1)CCC(=O)N2 (stereo not given) the results were AmpC detergent inconclusive, AmpC no deterg -13%, Tb PYK inh -3%, Sm TGR block 6%, RE007 growth inh -4% and SARS PLP yeast 6%.
Screening COC(Cn1c2c(c3cc(C)ccc31)CCCC2NCc1ccccc1)OC (stereo not given) returned AmpC detergent 0%, AmpC no deterg 43%, Tb PYK inh 0%, Sm TGR block 4µM*, RE007 growth inh -4% and SARS PLP yeast -1%.
For Cc1cccc(C)c1NC(=O)C(=O)NCC(c1ccc2c(c1)OCO2)N1CCOCC1 (stereo not given) the results were AmpC detergent 3%, Tb PYK inh 2% and Sm TGR block 9%.
`O=[N+]([O-])c1nn(-c2ccc3c(c2)OCCO3)n(O)c1=NCCC1=CCCCC1` gave AmpC detergent -4%, AmpC no deterg -27%, Tb PYK inh -2%, Sm TGR block 25µM*, RE007 growth inh 25% and SARS PLP yeast -1%.
`Cn1c(=O)c2c(ncn2CCN(CCO)Cc2ccccc2)n(C)c1=O` gave AmpC detergent -13%, AmpC no deterg 0%, Tb PYK inh 4%, Sm TGR block 45µM*, RE007 growth inh -2% and SARS PLP yeast 2%.
Screening COc1ccc(/C=C2/CCCC(CN(C)C)C2=O)cc1 (stereo not given) returned Tb PYK inh -11% and RE007 growth inh 17%.
`COc1ccc(-n2nc3c(c2NC(=O)CCl)CSC3)cc1` gave AmpC detergent 4%, AmpC no deterg -15%, Tb PYK inh -8%, Sm TGR block 8.9µM*, RE007 growth inh -4% and SARS PLP yeast -3%.
`Cc1ccc(C(=O)NCC(c2cccs2)S(=O)(=O)c2cccs2)cc1` (stereo not given) gave AmpC detergent 4%, Tb PYK inh 0% and Sm TGR block inconclusive.
`COc1cc2cc(CN(Cc3nnnn3C3CCCC3)C3CCCC3)c(=O)[nH]c2cc1OC` gave AmpC detergent -12%, AmpC no deterg 1%, Sm TGR block -14% and SARS PLP yeast 4%.
C[C@@H]1C[C@H](O)c2cc(Cl)ccc2N1 was read as AmpC detergent -2%, AmpC no deterg -13%, Tb PYK inh -4%, Sm TGR block 40µM*, RE007 growth inh 6% and SARS PLP yeast 0%.
Screening CCOc1ccc(-c2cc3nc(C4CCN(C(=O)OC(C)(C)C)CC4)c(C(=O)Nc4cccc(Cl)c4C)cn3n2)cc1 returned AmpC detergent -6%, Tb PYK inh 7% and Sm TGR block -15%.
Cc1cccn2c(=O)cc(COc3ccc(NC(=O)COc4ccc(F)cc4)cc3)nc12 was read as AmpC detergent 18%, Tb PYK inh -6% and Sm TGR block 5%.
`CCOC(=O)CNC=C(C(=O)OCC)C(=O)OCC` gave AmpC detergent 1%, AmpC no deterg inconclusive, Tb PYK inh -7%, Sm TGR block -8%, RE007 growth inh -2% and SARS PLP yeast -1%.
For CCc1nn(CC(=O)NCc2ccccc2)c(=O)c2cccn12 the results were AmpC detergent -5%, Tb PYK inh 3% and Sm TGR block -2%.
Screening O=C1/C(=C/c2ccco2)N=C(N2CCCCC2)N1c1ccccc1 returned AmpC detergent inconclusive, AmpC no deterg -25%, Tb PYK inh -3%, Sm TGR block 45µM*, RE007 growth inh 5% and SARS PLP yeast 23%.
`O=C(N/N=C\c1c(O)ccc2ccccc12)c1ccc(O)cc1` gave AmpC detergent -18%, AmpC no deterg -55%, Tb PYK inh 4%, Sm TGR block -9%, RE007 growth inh 10% and SARS PLP yeast 13µM*.
O=C(CC(Sc1ccc(Br)cc1)C(=O)O)c1ccc(F)cc1 (stereo not given) was read as AmpC detergent -9%, AmpC no deterg -28%, Tb PYK inh -20%, Sm TGR block 0.63µM*, RE007 growth inh -9% and SARS PLP yeast -1%.
For Cc1ccc(N(CCC#N)C(=O)CCl)cc1C the results were AmpC detergent 3%, AmpC no deterg -18%, Tb PYK inh -7%, Sm TGR block 18µM*, RE007 growth inh 1% and SARS PLP yeast -3%.
`O=S(=O)(/N=C/c1c(O)ccc2ccccc12)c1ccccc1` gave AmpC detergent 3%, AmpC no deterg -25%, Tb PYK inh -6%, Sm TGR block 40µM*, RE007 growth inh -24% and SARS PLP yeast 6%.
COc1ccccc1/C=C/C(=O)c1ccccc1 was read as AmpC detergent -5%, AmpC no deterg -27%, Tb PYK inh -2%, Sm TGR block inconclusive and SARS PLP yeast -7%.
CC1=CC(=O)c2c(O)ccc(O)c2C1=O was read as AmpC detergent inconclusive, AmpC no deterg 14µM*, Sm TGR block inconclusive and SARS PLP yeast 0%.
Cc1cccc(C(=O)N2CCNC(=O)C2CC(=O)Nc2ccc(F)cc2)c1 (stereo not given) was read as AmpC detergent 20%, Tb PYK inh -3% and Sm TGR block 3%.
`CC(C)c1ccc(CNc2nc(-c3ccco3)nn2S(=O)(=O)c2ccc(F)cc2)cc1` gave AmpC detergent 10%, Tb PYK inh -7% and Sm TGR block -2%.
